In PubChem BioAssay AID1851 (National Center for Advancing Translational Sciences (NCATS), 2009):
About 4,000 (25%) of roughly 16,000 compounds were called active. Another 26% or so got no clear call; they are omitted. A selection follows. A number with no mark means an inactive call. Calls come from the whole dose curve; as a rule, active = well fitted curve in the direction sought with a large enough effect; inconclusive = small, poorly fitted or top-dose-only effect, or effect the other way; inactive = no such curve, though single readings can be large or run the other way.

Molecular target: Cytochrome P450 2C9 (Homo sapiens) (UniProt P11712)
Sequence (P11712 whole entry, looked up): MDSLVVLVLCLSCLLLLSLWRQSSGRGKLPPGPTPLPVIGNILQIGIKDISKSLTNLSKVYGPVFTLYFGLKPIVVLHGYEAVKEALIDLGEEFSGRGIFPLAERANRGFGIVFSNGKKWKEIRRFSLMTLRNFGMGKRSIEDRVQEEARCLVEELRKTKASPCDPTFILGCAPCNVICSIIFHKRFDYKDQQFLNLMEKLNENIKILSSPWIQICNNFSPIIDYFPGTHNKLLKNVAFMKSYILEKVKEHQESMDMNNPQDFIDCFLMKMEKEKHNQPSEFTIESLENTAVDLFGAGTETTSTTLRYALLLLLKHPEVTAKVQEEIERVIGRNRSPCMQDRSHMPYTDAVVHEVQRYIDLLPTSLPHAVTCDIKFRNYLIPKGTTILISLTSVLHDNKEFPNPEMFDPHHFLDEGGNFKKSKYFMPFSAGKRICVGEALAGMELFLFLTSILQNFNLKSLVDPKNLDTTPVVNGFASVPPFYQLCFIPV
Assay: Cytochrome panel assay with activity outcomes
Settings: recombinant CYP, pro-luciferin dealkylation, luminescence, p450-cyp2c9; series mostly up to 57.1 µM; activity, negative = inhibition: at the top concentration
% is set by controls: 0 for no effect and ±100 for the full control effect.

How did the AC50 turn out when `CS(=O)(=O)N1CCC2(CC1)CN(Cc1nccs1)C2` was run?
Its AC50 is 10 µM (active).

Which AC50 does the source give for `COc1cccc(Cn2c(=O)cnc3cnc(N(C)C)nc32)c1` here?
Its AC50 is 12.6 µM (active).

How did the activity, negative = inhibition turn out when `Nc1ccc2[nH]cc(CCC(=O)O)c2c1` was run?
The activity, negative = inhibition was -7.47% [at 11.4 µM].

`COCCn1c(=O)c(-c2ccccc2)nc2cnc(Oc3cccc(Cl)c3)nc21` was tested. Which AC50 did it give?
The AC50 was 0.501 µM (active).

With `CN(C)Cc1ccc(O)c(CN(C)C)n1` as the compound, how does the activity, negative = inhibition read?
The activity, negative = inhibition was 7.12% [at 11.4 µM].

`O=C(c1cnccn1)N1CCC2(CCCN(C(c3ccccc3)c3ccccc3)C2)CC1` was tested. Which AC50 did it give?
The AC50 was 12.6 µM (active).

`NCCNCC1CCNCC1` was tested. Which “activity, negative = inhibition” value did it give?
Its value is 9.94% [at 11.4 µM].

Which “activity, negative = inhibition” value does the source give for `COC(=O)c1cc(OC)c(OC)cc1NC(=S)N1CCN(C)CC1` here?
The value was 22.1%.

With `Cc1cccc(N2CC(O)=C(c3nc4ccccc4n3C)C2=N)c1` as the compound, how does the “activity, negative = inhibition” value read?
The value was -8.08%.

How did the activity, negative = inhibition turn out when `CN(CCO)Cc1ncccc1O` was run?
The activity, negative = inhibition was -2.29% [at 11.4 µM].

For `O=C(CCCN1CCC(O)(c2ccc(Br)cc2)CC1)c1ccc(F)cc1`, which activity, negative = inhibition is on record?
Its activity, negative = inhibition is 26.6% [at 25.6 µM].

Which AC50 does the source give for `O=C(CN(C(=O)CSc1nc2ccccc2o1)c1cccc(F)c1)NC1CCCCC1` here?
Its AC50 is 2.24 µM (active).

`O=C(c1cnccn1)N1CCC2(CC1)CCN(c1ccccc1)CC2` was tested. Which “activity, negative = inhibition” value did it give?
The value was 3.2%.

`CCCc1c(OCCCOc2ccc(OCC(=O)O)cc2)ccc(C(C)=O)c1O` was tested. Which AC50 did it give?
Its AC50 is 10 µM (active).

With `Clc1ccccc1-c1cc(NCc2cccnc2)ncn1` as the compound, how does the activity, negative = inhibition read?
The activity, negative = inhibition was -1% [at 2.29 µM].

Which AC50 does the source give for `O=C1Nc2ccccc2/C1=N/c1sc2c(c1C(=O)NCCc1ccccc1)CCCC2` here?
Its AC50 is 3.98 µM (active).

With `N[C@@H](C(=O)O)c1ccc(C(=O)O)c(O)c1` as the compound, how does the “activity, negative = inhibition” value read?
The value was -29%.

How did the “activity, negative = inhibition” value turn out when `CC(=O)N1CCC2(CC1)CN(C(=O)Nc1cccc(C#N)c1)C2` was run?
Its value is -2.07%.

For `CCOC(=O)/C(=C/Nc1ccccc1)[N+](=O)[O-]`, which “activity, negative = inhibition” value is on record?
Its value is -19.7%.

`Cc1noc(C)c1-c1nccc(NCCN2CCOCC2)n1` was tested. Which activity, negative = inhibition did it give?
Its activity, negative = inhibition is 3.29% [at 2.29 µM].

`COC(=O)C/C=C\[C@@H](C)[C@@H]1C=C[C@H](OC(C)=O)[C@H](COC(C)=O)O1` was tested. Which activity, negative = inhibition did it give?
Its activity, negative = inhibition is 14.8% [at 11.4 µM].

With `CCOC(=O)Nc1ccc(C(=O)NCC2CCCO2)cc1` (stereo not given) as the compound, how does the “activity, negative = inhibition” value read?
Its value is -22.6%.

`N#CCSc1ncnc2c1cnn2CCO` was tested. Which “activity, negative = inhibition” value did it give?
Its value is -20.7%.

With `CO[C@H]1COC(=O)[C@@H](CCSC)NC(=O)C/C=C\[C@@H](C)[C@H](OC)COC(=O)[C@@H](OCc2ccccc2)/C=C\[C@@H]1C` as the compound, how does the activity, negative = inhibition read?
Its activity, negative = inhibition is 19.4% [at 11.4 µM].

How did the AC50 turn out when `COc1ccc2cc3cc(C(=O)NCc4ccc5c(c4)OCO5)oc3nc2c1` was run?
The AC50 was 4.47 µM (active).

For `Cc1cccc(N(C)S(=O)(=O)c2ccc3[nH]c(=O)c(=O)[nH]c3c2)c1`, which AC50 is on record?
Its AC50 is 4.47 µM (active).

For `COc1ccc(-n2c(=O)cnc3cnc(Oc4ccccc4)nc32)cc1`, which “activity, negative = inhibition” value is on record?
The value was -20%.

With `COC(=O)[C@@]1(Cc2ccc(F)cc2)[C@H]2c3cc(C(=O)N(C)C)n(Cc4ccc(C)c(F)c4F)c3C[C@H]2CN1C(=O)c1ccccc1` as the compound, how does the AC50 read?
The AC50 was 25.1 µM (active).

`Nc1ncncc1-c1ccc([N+](=O)[O-])cc1` was tested. Which “activity, negative = inhibition” value did it give?
Its value is 34.9%.

With `C/C(=N\NC(=O)Cc1ccc(Cl)cc1)c1ccccn1` as the compound, how does the AC50 read?
The AC50 was 14.1 µM (active).

`O=S(=O)(Nc1ccc(Cc2ccncc2)cc1)c1ccc(Br)cc1` was tested. Which AC50 did it give?
The AC50 was 0.0141 µM (active).

With `Cc1ccc(C)c(-n2c(CNC(=O)c3ccco3)nnc2SCC(=O)N2CCc3ccccc32)c1` as the compound, how does the “activity, negative = inhibition” value read?
Its value is -21.7%.

`O=C(c1cccc(F)c1)N1CCC[C@@]2(CCN(c3ccccc3)C2)C1` was tested. Which “activity, negative = inhibition” value did it give?
Its value is 4.38%.

With `O=C1Nc2ccccc2C1=Nc1cccc2ncccc12` as the compound, how does the activity, negative = inhibition read?
Its activity, negative = inhibition is 17.9% [at 11.4 µM].

`N#CCCn1c(=O)c(-c2cc(F)cc(F)c2)nc2cnc(N3CCOCC3)nc21` was tested. Which “activity, negative = inhibition” value did it give?
The value was 15.9%.

How did the activity, negative = inhibition turn out when `COC(=O)c1cc(=O)[nH]c(=O)[nH]1` was run?
Its activity, negative = inhibition is 3.6% [at 11.4 µM].

Which “activity, negative = inhibition” value does the source give for `N#Cc1cccc(NC(=O)N2CCCC3(CCN(C(=O)c4cnccn4)CC3)C2)c1` here?
Its value is 3.77%.

`Cc1ccc(C)n1C(Cc1ccccc1)C(=O)O` (stereo not given) was tested. Which AC50 did it give?
The AC50 was 31.6 µM (active).

With `O=C(c1ccco1)N1CCC[C@@]2(CCN(c3ccccc3)C2)C1` as the compound, how does the “activity, negative = inhibition” value read?
Its value is -10.5%.

How did the “activity, negative = inhibition” value turn out when `CCCn1nc(Oc2nc(NCC)nc(NCC)n2)ccc1=O` was run?
Its value is -26.2%.

`COc1ccc(C(=O)N2CCC3(CCCN(Cc4ccccc4)C3)CC2)cc1` was tested. Which “activity, negative = inhibition” value did it give?
The value was 4.43%.

With `CNc1ncnc2ccc(-c3ccccc3CN(C)C)cc12` as the compound, how does the activity, negative = inhibition read?
The activity, negative = inhibition was -7.28% [at 2.29 µM].

With `O=C(Nc1ccc(OC(=O)c2cccnc2)cc1)c1cccnc1` as the compound, how does the “activity, negative = inhibition” value read?
The value was -16.9%.

For `CN(C)C(=O)c1ccc(-c2ccc3ncnc(Nc4ccc(F)cc4)c3c2)cc1`, which activity, negative = inhibition is on record?
Its activity, negative = inhibition is 6.1% [at 2.29 µM].

`CCC(=O)O[C@H](CC(=O)O)C[N+](C)(C)C` was tested. Which “activity, negative = inhibition” value did it give?
Its value is -21.4%.

With `COc1ccc(OC)c(C2CC(=O)C3=C(C2)NC(=O)CC3c2ccc(O)c(OC)c2)c1` (stereo not given) as the compound, how does the AC50 read?
Its AC50 is 11.2 µM (active).

`CCN(C(=O)Cn1c(=O)oc2ccccc21)c1cccc(C(F)(F)F)c1` was tested. Which “activity, negative = inhibition” value did it give?
The value was 11.8%.

How did the AC50 turn out when `Cc1ccc(NC(=O)Cn2nc([N+](=O)[O-])c(Br)c2C)cc1C` was run?
Its AC50 is 14.1 µM (active).

With `O=C(COc1ccc(Cl)cc1)N1CCN(Cc2ccc3c(c2)OCO3)CC1` as the compound, how does the activity, negative = inhibition read?
The activity, negative = inhibition was -34.1% [at 25.6 µM].

How did the “activity, negative = inhibition” value turn out when `C/C(=N\NC(=O)c1ccc(Br)cc1)c1ccccc1` was run?
The value was 9.36%.

For `CC(=O)NCCNc1ncnc2ccc(-c3ccc4c(c3)OCO4)cc12`, which activity, negative = inhibition is on record?
Its activity, negative = inhibition is 5.09% [at 2.29 µM].

`N#CC1=C(SCC(N)=O)NC2=C(C(=O)c3ccccc32)C1c1ccc(Cl)cc1` (stereo not given) was tested. Which AC50 did it give?
The AC50 was 6.31 µM (active).

With `O=C(O)CC1(C(=O)O)CCCCC1` as the compound, how does the “activity, negative = inhibition” value read?
Its value is -2.68% [at 11.4 µM].

`COc1cccc(C(C(=O)Nc2ccc(F)cc2)N(C(=O)Cn2nnc3ccccc32)C2CC2)c1` (stereo not given) was tested. Which AC50 did it give?
The AC50 was 12.6 µM (active).

With `Clc1ccc2c(c1)C(c1cccs1)=NNC(c1cccnc1)=N2` as the compound, how does the AC50 read?
The AC50 was 11.2 µM (active).

For `CN(C)CCN1C(=O)C(O)=C(C(=O)c2cc3ccccc3o2)C1c1ccccn1` (stereo not given), which “activity, negative = inhibition” value is on record?
Its value is -12.8%.

For `c1ccc([C@H](CCN2CCCC2)c2ccccn2)cc1`, which activity, negative = inhibition is on record?
Its activity, negative = inhibition is 10.4% [at 11.4 µM].

Which AC50 does the source give for `CCCCNC(=O)CN1C(=O)NC2(CCCc3ccccc32)C1=O` (stereo not given) here?
Its AC50 is 2.24 µM (active).

For `COc1ccc(COC(=O)N/N=C2/C[C@@H](O)[C@@H](O)[C@@H]3[C@@H]4C(=O)N(c5cccc(Oc6ccccc6)c5)C(=O)[C@H]4CC[C@@H]23)cc1`, which activity, negative = inhibition is on record?
Its activity, negative = inhibition is -7.36% [at 11.4 µM].

With `O=C1CC(N2CCN(CCc3ccccn3)CC2)C(=O)N1c1ccc(Cl)cc1` (stereo not given) as the compound, how does the “activity, negative = inhibition” value read?
Its value is -8.6%.
